# Reference: PubChem BioAssay (EPA / NIEHS)
# Records with an inconclusive call do not appear. Calls of active or inactive are those of the source. The calls were made as follows, unless noted: active = hit-call score of the fitted dose curve at least 0.9, where 1 is the maximum; inconclusive = response in the unintended direction; inactive = score below 0.9.
# Assays:
# [1] = TOX21_p53_BLA_p2_viability: Viability Assessment in the Tox21 HCT-116 p53 Agonism Beta-lactamase Assay, Phase 2 (AID 2283591);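 also: compound exposure lasted 16 h at 37 °C; actives lower the ATP signal meaning cytotoxicity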
# Outline: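 HCT-116 p53-bla cells (4000/well) rested 5 h at 37C, then received compounds in DMSO (217-fold dilution) for 16 h at 37C, 5% CO2. After the CCF4 read, CellTiter-Glo was added; ATP luminescence was read after 30 min at room temperature.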
# [2] = molecular target: Cellular tumor antigen p53 (Homo sapiens) (UniProt P04637); experiment: TOX21_p53_BLA_p2_ratio: Tox21 HCT-116 p53 Agonism Beta-lactamase Assay, Ratio, Phase 2 (AID 2283592)
# Outline: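 HCT116 cells carrying a p53-responsive beta-lactamase reporter were plated, incubated 5 h at 37C, then dosed with compounds in DMSO (217-fold dilution) for 16 h. CCF4-AM substrate was added for 2 h at room temperature; the 460/530 nm emission ratio gave gain-of-signal activity relative to DMSO.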
# [3] = TOX21_p53_BLA_p3_viability: Viability Assessment in the Tox21 HCT-116 p53 Agonism Beta-lactamase Assay, Phase 3 (AID 2283593);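 also: cells exposed to compound for 16 h before reading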
# Outline: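 HCT-116 cells (4000/well) rested 5 h at 37C, then got DMSO compounds by pin tool (217-fold dilution) for 16 h at 37C, 5% CO2. After the bla read, CellTiter-Glo was added and luminescence read at 30 min, room temperature.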
# [4] = molecular target: Cellular tumor antigen p53 (Homo sapiens) (UniProt P04637); experiment: TOX21_p53_BLA_p3_ratio: Tox21 HCT-116 p53 Agonism Beta-lactamase Assay, Ratio, Phase 3 (AID 2283596)
# Outline: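 HCT116 p53-bla cells (4000/well) given compound in DMSO (217-fold dilution) after 5 h, incubated 16 h at 37C. CCF4-AM substrate 2 h at room temperature; 460/530 nm emission ratio, gain fitted against DMSO.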
# [5] = TOX21_p53_BLA_p4_viability: Viability Assessment in the Tox21 HCT-116 p53 Agonism Beta-lactamase Assay, Phase 4 (AID 2283597);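 also: hits lower the luminescence signal meaning cytotoxicity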
# Outline: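 HCT116 p53-bla cells (4000/well) rested 5 h at 37C, then received compounds in DMSO (217-fold dilution) for 16 h at 37C, 5% CO2. CellTiter-Glo was added after the CCF4-AM read, and luminescence was read after 30 min at room temperature.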
# [6] = molecular target: Cellular tumor antigen p53 (Homo sapiens) (UniProt P04637); experiment: TOX21_p53_BLA_p5_ratio: Tox21 HCT-116 p53 Agonism Beta-lactamase Assay, Ratio, Phase 5 (AID 2283599)
# Outline: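 HCT-116 cells carrying a p53-inducible beta-lactamase reporter were seeded at 4000 cells/well and dosed after 5 h with compound in DMSO (217-fold dilution). After 16 h at 37C, CCF4-AM substrate was added for 2 h, and the 460/530 nm emission ratio was scored as gain-of-signal versus DMSO.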
# [7] = TOX21_p53_BLA_p5_viability: Viability Assessment in the Tox21 HCT-116 p53 Agonism Beta-lactamase Assay, Phase 5 (AID 2283600)
# Outline: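 Cells were plated at 4000/well, rested 5 h at 37C, then given compounds in DMSO (217-fold dilution) for 16 h at 37C, 5% CO2. Following the CCF4-AM beta-lactamase read, CellTiter-Glo was added and luminescence was read after 30 min at room temperature.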
# [8] = molecular target: Cellular tumor antigen p53 (Homo sapiens) (UniProt P04637); experiment: TOX21_p53_BLA_p4_ratio: Tox21 HCT-116 p53 Agonism Beta-lactamase Assay, Ratio, Phase 4 (AID 2283601)
# Outline: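 HCT116 cells carrying an inducible beta-lactamase reporter were plated at 4000 cells/well, rested 5 h, then exposed to compounds in DMSO (217-fold dilution) for 16 h at 37C. CCF4-AM substrate was loaded 2 h at room temperature; 460/530 nm emission ratio scored gain-of-signal versus DMSO.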
# [9] = molecular target: Thyroid hormone receptor alpha (Rattus norvegicus) + Thyroid hormone receptor beta (Rattus norvegicus) (UniProt P18113+P63059); experiment: TOX21_TR_LUC_GH3_Antagonist_Followup: Tox21 GH3 Thyroid Hormone Receptor Antagonism Luciferase Follow-Up Assay (AID 2283942)
# Outline: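 Rat pituitary GH3 cells with a TRα/TRβ-driven luciferase reporter, 5 h attachment, then 15 concentrations (92 uM to 5nM final) plus 1.0 nM T3 agonist, 24 h at 37C/5% CO2. ONE-Glo luminescence; signal change fitted against DMSO baseline.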
# THRA (gene 7067) = THRA (gene 7067) (UniProt P10827); experiment: TOX21_TRA_COA_Antagonist_Followup_ratio: Tox21 Thyroid Hormone Receptor alpha Antagonism through Coactivator Recruitment Follow-Up Assay, Ratio (AID 2283953)
# Outline: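 520:495 nm emission ratio (excitation 340 nm) reports fluorescein-SRC-2 peptide recruitment to GST-TRα LBD by TR-FRET with Tb anti-GST antibody. Values were normalized to DMSO (0%) and T3 control wells (100%); loss of signal indicated antagonism.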
# THRB (gene 7068) [10] = molecular target: THRB (gene 7068) (UniProt P10828); experiment: TOX21_TRB_BLA_Antagonist_Followup_ratio: Tox21 Thyroid Hormone Receptor beta Antagonism Beta-lactamase (BLA) Follow-Up Assay, Ratio (AID 2283958)
# Outline: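 HEK293T TRb-bla (GAL4 DBD + hTRβ LBD), 2% cs-FBS phenol red-free DMEM, 5 h attach; cpds 11-pt triplicate, 18 h 37C; CCF4-AM 2 h RT; 460/530 ratio vs DMSO; CellTiter-Glo viability same wells.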
# [11] = TOX21_TRB_BLA_Antagonist_Followup_viability: Viability Assessment in the Tox21 Thyroid Hormone Receptor beta Antagonism Beta-lactamase (BLA) Follow-Up Assay (AID 2283961)
# Outline: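 HEK293T cells stably expressing GAL4-DBD/human TRβ-LBD with UAS-bla reporter, 3,000 cells/well in phenol red-free DMEM, 2% charcoal-stripped FBS. Compounds at 11 concentrations in triplicate, 18 h at 37C/5% CO2; viability by CellTiter-Glo luminescence after 30 min at room temperature.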
# THRB (gene 7068) [12] = molecular target: THRB (gene 7068) (UniProt P10828); experiment: TOX21_TRB_COA_Antagonist_Followup_ratio: Tox21 Thyroid Hormone Receptor beta Antagonism through Coactivator Recruitment Follow-Up Assay, Ratio (AID 2283967)
# Outline: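 Cell-free TR-FRET coactivator recruitment with GST-tagged TRβ LBD (5.0 nM) and fluorescein-labeled SRC-2 peptide (200 nM) detected by terbium anti-GST antibody (2 nM). The 520:495 nm emission ratio was normalized to DMSO (0%) and T3 (100%).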
# [13] = molecular target: Retinoic acid receptor RXR-alpha (Homo sapiens) (UniProt P19793); experiment: TOX21_TR_RXR_BLA_Antagonist_Followup_ratio: Tox21 Thyroid Hormone Receptor beta Retinoid X Receptor alpha (RXRa) Antagonism Beta-lactamase (BLA) Follow-Up Assay, Ratio (AID 2283972)
# Outline: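 RXRa-UAS-bla HEK293T cells in phenol red-free DMEM with 2% charcoal-stripped FBS; compounds at 11 concentrations in triplicate, 16 h at 37C. LiveBLAzer FRET-B/CCF4-AM substrate 2 h at room temperature; read as 460:530 nm ratio versus DMSO.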
# [14] = CCTE_Harrill_HTTr_Viability_MCF7: CCTE's 6-hour Cell Viability Assessment for the High-Throughput Transcriptomics (HTTr) Platform, in MCF-7 cells cultured in DMEM + 10% fetal bovine serum, Harrill Lab (AID 2284010; active = hit-call score of the fitted dose curve at least 0.9, where 1 is the maximum; inactive = score below 0.9)
# Outline: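 Cells were dosed with chemicals in an eight-point dilution series, imaged 6 hours later for propidium iodide uptake, and the endpoint was analyzed by bidirectional fitting against DMSO as negative control.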
# [15] = CCTE_Harrill_HTTr_Apoptosis_MCF7: CCTE's 6-hour Apoptosis Assessment for the High-Throughput Transcriptomics (HTTr) Platform, in MCF-7 cells cultured in DMEM + 10% fetal bovine serum, Harrill Lab (AID 2284011; active = hit-call score of the fitted dose curve at least 0.9, where 1 is the maximum; inactive = score below 0.9)
# Outline: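 MCF-7 cells in DMEM + 10% fetal bovine serum were exposed to chemicals for 6 hours over an eight-point dilution series. Caspase-3/7 activation was imaged by high content imaging with CellEvent Caspase 3/7 Green; bidirectional fitting used DMSO as baseline.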
# [16] = CCTE_Harrill_HTTr_CellCount_MCF7: CCTE's Cell Proliferation Assessment for the High-Throughput Transcriptomics (HTTr) Platform, Harrill Lab (AID 2284012);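 also: count of Hoechst-stained nuclei per well by high-content imaging in MCF-7 cells; cells exposed to compound for six hours; intended direction is loss of nuclei count meaning fewer cells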
# Outline: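 Chemicals in eight-point dilution series are added to MCF-7 cells for six hours, nuclei are stained with Hoechst and imaged, and per-well nuclei counts are fitted in both directions relative to DMSO controls.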
# Sequence of Cellular tumor antigen p53 (Homo sapiens) (P04637 whole entry, looked up): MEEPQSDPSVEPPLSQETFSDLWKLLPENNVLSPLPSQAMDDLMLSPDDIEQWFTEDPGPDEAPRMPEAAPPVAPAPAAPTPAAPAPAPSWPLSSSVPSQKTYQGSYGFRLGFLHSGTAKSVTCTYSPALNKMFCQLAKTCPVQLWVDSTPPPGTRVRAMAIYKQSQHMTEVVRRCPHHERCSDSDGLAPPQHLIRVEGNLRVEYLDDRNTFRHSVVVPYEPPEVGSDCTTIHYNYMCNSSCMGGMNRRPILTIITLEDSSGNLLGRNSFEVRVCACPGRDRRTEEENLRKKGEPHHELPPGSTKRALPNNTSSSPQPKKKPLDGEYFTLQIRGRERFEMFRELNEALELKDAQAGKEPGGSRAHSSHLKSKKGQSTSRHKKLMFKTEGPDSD
# Sequence of THRB (gene 7068) (P10828 whole entry, looked up, the tested form may be a part): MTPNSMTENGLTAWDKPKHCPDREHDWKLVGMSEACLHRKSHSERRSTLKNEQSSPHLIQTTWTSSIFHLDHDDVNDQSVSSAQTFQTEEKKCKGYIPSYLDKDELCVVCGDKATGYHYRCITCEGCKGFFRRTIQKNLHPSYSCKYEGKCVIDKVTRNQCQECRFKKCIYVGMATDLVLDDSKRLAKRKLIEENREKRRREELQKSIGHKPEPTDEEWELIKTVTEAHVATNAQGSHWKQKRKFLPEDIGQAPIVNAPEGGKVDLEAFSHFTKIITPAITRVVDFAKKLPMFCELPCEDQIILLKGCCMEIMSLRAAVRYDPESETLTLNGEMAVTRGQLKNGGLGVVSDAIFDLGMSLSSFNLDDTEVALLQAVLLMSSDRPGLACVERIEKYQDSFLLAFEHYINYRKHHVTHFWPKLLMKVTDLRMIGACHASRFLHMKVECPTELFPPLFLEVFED
# Sequence of THRA (gene 7067) (P10827 whole entry, looked up, the tested form may be a part): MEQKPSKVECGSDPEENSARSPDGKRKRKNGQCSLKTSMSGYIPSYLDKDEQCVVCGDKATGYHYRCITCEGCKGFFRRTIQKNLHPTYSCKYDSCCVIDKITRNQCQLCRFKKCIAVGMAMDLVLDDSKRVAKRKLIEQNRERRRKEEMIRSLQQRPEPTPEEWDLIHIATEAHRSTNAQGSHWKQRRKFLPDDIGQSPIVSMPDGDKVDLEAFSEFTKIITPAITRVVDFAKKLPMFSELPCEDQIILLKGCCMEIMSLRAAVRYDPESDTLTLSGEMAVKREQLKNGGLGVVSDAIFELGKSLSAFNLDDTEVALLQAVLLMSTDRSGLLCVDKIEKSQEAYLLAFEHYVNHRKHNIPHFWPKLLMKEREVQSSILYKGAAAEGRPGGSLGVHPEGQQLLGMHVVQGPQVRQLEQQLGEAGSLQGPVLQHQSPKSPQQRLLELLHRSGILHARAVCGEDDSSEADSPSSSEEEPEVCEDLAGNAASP
# Sequence of Retinoic acid receptor RXR-alpha (Homo sapiens) (P19793 whole entry, looked up): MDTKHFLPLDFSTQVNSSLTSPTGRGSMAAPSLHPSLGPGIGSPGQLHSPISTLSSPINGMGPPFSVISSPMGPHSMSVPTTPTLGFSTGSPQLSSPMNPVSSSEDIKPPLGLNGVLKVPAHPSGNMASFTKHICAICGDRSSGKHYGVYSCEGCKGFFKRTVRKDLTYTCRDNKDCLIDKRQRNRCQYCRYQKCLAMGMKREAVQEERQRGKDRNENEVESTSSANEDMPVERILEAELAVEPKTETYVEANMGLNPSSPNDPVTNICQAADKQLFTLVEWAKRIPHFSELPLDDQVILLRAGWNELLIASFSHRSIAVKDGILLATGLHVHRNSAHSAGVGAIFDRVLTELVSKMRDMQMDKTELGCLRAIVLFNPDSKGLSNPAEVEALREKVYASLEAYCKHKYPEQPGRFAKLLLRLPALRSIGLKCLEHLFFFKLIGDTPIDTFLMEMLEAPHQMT
smiles,measurement,setting,value
O=c1[nH]c(=O)n([C@H]2C[C@H](O)[C@@H](CO)O2)cc1F,outcome,[1],inactive
same,outcome,[2],inactive
same,AC50,[3],600 nM (active)
same,AC50,[4],1450 nM (active)
same,AC50,[5],1530 nM (active)
same,AC50,[6],1800 nM (active)
same,AC50,[7],595 nM (active)
same,AC50,[8],6700 nM (active)
same,outcome,[9],inactive
same,outcome,THRA (gene 7067),inactive
same,outcome,THRB (gene 7068) [10],inactive
same,outcome,[11],inactive
same,outcome,THRB (gene 7068) [12],inactive
same,outcome,[13],inactive
CCOC(=O)n1ccn(C)c1=S,outcome,[1],inactive
same,outcome,[2],inactive
same,outcome,[3],inactive
same,outcome,[4],inactive
same,outcome,[5],inactive
same,outcome,[6],inactive
same,outcome,[7],inactive
same,outcome,[8],inactive
same,outcome,[14],inactive
same,outcome,[15],inactive
same,outcome,[16],inactive
